{"source": "PubChem BioAssay (NCATS)", "note": "Calls of active or inactive are those of the source. Cut-off read from the data, not from the text of the source: active = potency below about 10 µM; inactive = the rest. Potency is the fitted concentration of half-maximal effect."}
{"target": "Lysosomal acid glucosylceramidase (Homo sapiens) (UniProt P04062)", "sequence (P04062 whole entry, looked up)": "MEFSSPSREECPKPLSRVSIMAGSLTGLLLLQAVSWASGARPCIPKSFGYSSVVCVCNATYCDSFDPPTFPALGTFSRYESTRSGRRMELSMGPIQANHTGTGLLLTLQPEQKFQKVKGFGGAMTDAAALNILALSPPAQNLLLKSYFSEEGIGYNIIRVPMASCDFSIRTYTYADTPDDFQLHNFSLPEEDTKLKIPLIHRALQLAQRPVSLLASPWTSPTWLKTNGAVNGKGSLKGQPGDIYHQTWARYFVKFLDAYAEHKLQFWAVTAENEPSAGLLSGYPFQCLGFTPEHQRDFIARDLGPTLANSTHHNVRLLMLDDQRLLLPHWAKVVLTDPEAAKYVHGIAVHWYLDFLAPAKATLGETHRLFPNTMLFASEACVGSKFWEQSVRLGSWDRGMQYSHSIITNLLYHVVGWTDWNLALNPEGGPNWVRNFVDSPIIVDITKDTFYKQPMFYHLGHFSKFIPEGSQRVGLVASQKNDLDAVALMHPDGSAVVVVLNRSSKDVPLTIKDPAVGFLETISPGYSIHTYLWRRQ", "assay": "Glucocerebrosidase-p2 (AID 348)", "conditions": "purified GBA, blue fluorogenic substrate, 40 min", "outline": "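Compounds titrated from 0.6 nM upwards against 0.2 nM enzyme in pH 5.9 citric acid/KH2PO4, taurocholate, tween-20; blue fluorogenic substrate 80 uM, 40 min room temperature, stopped and read Ex 365/Em 440 for AC50.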"}
{"smiles": "CC(=O)N1CCC2(CC1)CN(Cc1ccccc1)C2", "Potency": "> 11.4 µM (inactive)"}
{"smiles": "Cn1cccc1C(=O)N1CCC2(CCN(C(=O)Nc3cccc(F)c3)CC2)CC1", "Potency": "> 11.4 µM (inactive)"}
{"smiles": "COCC(=O)N1CCC2(CC1)CCN(C(=O)Nc1ccc(OC)cc1)CC2", "Potency": "> 11.4 µM (inactive)"}
{"smiles": "COC(=O)N1CCC[C@@]2(CCN(c3ccncc3)C2)C1", "Potency": "> 11.4 µM (inactive)"}
{"smiles": "COC(=O)N1CCC2(CCN(C(=O)NC(C)C)CC2)CC1", "Potency": "> 11.4 µM (inactive)"}
{"smiles": "O=C(Nc1cccc(F)c1)N1CCC2(CCNCC2)CC1", "Potency": "> 11.4 µM (inactive)"}
{"smiles": "O=S(=O)(c1ccccc1)N1CCC2(CCN(C(c3ccccc3)c3ccccc3)CC2)CC1", "Potency": "> 11.4 µM (inactive)"}
{"smiles": "CC(C)NC(=O)N1CC[C@@]2(CCCN(C(=O)c3cccn3C)C2)C1", "Potency": "> 11.4 µM (inactive)"}
{"smiles": "CS(=O)(=O)N1CCC2(CCN(c3ccccc3)CC2)CC1", "Potency": "> 11.4 µM (inactive)"}
{"smiles": "CC(C)NC(=O)N1CC[C@@]2(CCCN(C(=O)Oc3ccccc3)C2)C1", "Potency": "> 11.4 µM (inactive)"}
{"smiles": "COc1ccc(NC(=O)N2CC[C@@]3(CCCNC3)C2)cc1", "Potency": "> 11.4 µM (inactive)"}
{"smiles": "O=C(c1ccncc1)N1CCC2(CC1)CN(c1ncccn1)C2", "Potency": "> 11.4 µM (inactive)"}
{"smiles": "COc1ccc(NC(=O)N2CC3(CCN(C(=O)c4cccn4C)CC3)C2)cc1", "Potency": "> 11.4 µM (inactive)"}
{"smiles": "COC(=O)N1CCC2(CC1)CN(C(=O)Nc1ccccc1)C2", "Potency": "> 11.4 µM (inactive)"}
{"smiles": "COc1ccccc1CN1CC[C@@]2(CCCN(C(=O)c3c(C)noc3C)C2)C1", "Potency": "> 11.4 µM (inactive)"}
{"smiles": "CC(=O)N1CCC[C@@]2(CCN(Cc3ccccc3)C2)C1", "Potency": "> 11.4 µM (inactive)"}
{"smiles": "O=C(c1csnn1)N1CCC2(CCCN(Cc3cc(C(F)(F)F)cc(C(F)(F)F)c3)C2)CC1", "Potency": "> 11.4 µM (inactive)"}
{"smiles": "CS(=O)(=O)N1CCC2(CC1)CN(C(=O)Nc1ccccc1)C2", "Potency": "> 11.4 µM (inactive)"}
{"smiles": "O=C(Nc1cccc(F)c1)N1CCC2(CC1)CCN(C(=O)c1csnn1)CC2", "Potency": "> 11.4 µM (inactive)"}
{"smiles": "COCC(=O)N1CCC2(CCCN(C(=O)Nc3cccc(F)c3)C2)CC1", "Potency": "> 11.4 µM (inactive)"}
{"smiles": "COc1ccc(NC(=O)N2CCC3(CC2)CCN(C(=O)c2cnccn2)CC3)cc1", "Potency": "> 11.4 µM (inactive)"}
{"smiles": "O=C(Nc1ccccc1)N1CCC2(CC1)CCN(C(=O)c1csnn1)CC2", "Potency": "> 11.4 µM (inactive)"}
{"smiles": "COC(=O)N1CCC[C@@]2(CCN(C(=O)Nc3ccccc3)C2)C1", "Potency": "> 11.4 µM (inactive)"}
{"smiles": "COc1ccc(C(=O)N2CCC3(CCCN(Cc4ccncc4)C3)CC2)cc1", "Potency": "> 11.4 µM (inactive)"}
{"smiles": "O=C(c1cc(C(F)(F)F)cc(C(F)(F)F)c1)N1CCC[C@@]2(CCN(Cc3ccncc3)C2)C1", "Potency": "> 11.4 µM (inactive)"}
{"smiles": "COc1ccc(NC(=O)N2CC3(CCN(C(=O)c4c(C)noc4C)CC3)C2)cc1", "Potency": "> 11.4 µM (inactive)"}
{"smiles": "O=C(Nc1ccccc1)N1CCC2(CC1)CCN(C(=O)c1cnccn1)CC2", "Potency": "> 11.4 µM (inactive)"}
{"smiles": "COC(=O)N1CCC2(CC1)CN(c1cccc(-c3ccccc3)c1)C2", "Potency": "> 11.4 µM (inactive)"}
{"smiles": "COCC(=O)N1CCC[C@@]2(CCN(c3ncccn3)C2)C1", "Potency": "> 11.4 µM (inactive)"}
{"smiles": "O=C(Nc1cccc(F)c1)N1CC2(CCN(C(=O)c3csnn3)CC2)C1", "Potency": "> 11.4 µM (inactive)"}
{"smiles": "COCC(=O)N1CCC2(CC1)CN(C(=O)Nc1cccc(C#N)c1)C2", "Potency": "> 11.4 µM (inactive)"}
{"smiles": "CC(C)NC(=O)N1CCC2(CC1)CCN(S(C)(=O)=O)CC2", "Potency": "> 11.4 µM (inactive)"}
{"smiles": "O=C(c1csnn1)N1CCC2(CC1)CN(c1ccncc1)C2", "Potency": "> 11.4 µM (inactive)"}
{"smiles": "COCC(=O)N1CCC2(CC1)CCN(C(=O)Nc1cccc(F)c1)CC2", "Potency": "> 11.4 µM (inactive)"}
{"smiles": "O=C(c1cnccn1)N1CCC2(CCN(Cc3nccs3)CC2)CC1", "Potency": "> 11.4 µM (inactive)"}
{"smiles": "CC(=O)N1CCC2(CC1)CN(c1ccncc1)C2", "Potency": "> 11.4 µM (inactive)"}
{"smiles": "CS(=O)(=O)N1CCC2(CCN(C(=O)Nc3cccc(F)c3)CC2)CC1", "Potency": "> 11.4 µM (inactive)"}
{"smiles": "O=C(Nc1ccccc1)N1CC[C@@]2(CCCN(C(=O)c3ccco3)C2)C1", "Potency": "> 11.4 µM (inactive)"}
{"smiles": "CS(=O)(=O)N1CCC[C@@]2(CCN(C(=O)Nc3ccccc3)C2)C1", "Potency": "> 11.4 µM (inactive)"}
{"smiles": "Cc1noc(C)c1C(=O)N1CCC[C@@]2(CCN(C(=O)NC(C)C)C2)C1", "Potency": "> 11.4 µM (inactive)"}
